Assay results reported in PubChem BioAssay (Tox21).
Several values for one entry are separate records, joined by “and”; a condition that tells them apart may be missing. Equal values may be shown once. Inconclusive results are not listed. Activity calls are given as the source filed them. Unless noted, the call rests on the fitted dose curve; in most records, active means well fitted curve in the direction sought with a large enough effect in the repeat runs; inconclusive means weak or mixed curves; inactive means no such curve, though single readings can be large; an effect the other way counts as inactive or inconclusive.

Legend:
[1] = qHTS assay to identify small molecule antagonists of the glucocorticoid receptor (GR) signaling pathway - cell viability counter screen (AID 720693); further: nearly all actives have a fitted effect of over 55% in size; further: potency means the concentration at half of the fitted maximal effect
[2] = qHTS assay for identifying genotoxic compounds that show differential cytotoxicity against isogenic chicken DT40 cell lines with known DNA damage response pathways - wild type cell line (AID 743012); further: nearly all actives have a fitted effect of over 60% in size; further: potency means the concentration at half of the fitted maximal effect
Summary of the method: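 Luminescent ATP viability signal (CellTiter-Glo, 30 min RT) recorded after wild type DT40 cells were incubated with compounds for 40 h at 37 C/5% CO2.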

[3] = qHTS assay for identifying genotoxic compounds that show differential cytotoxicity against isogenic chicken DT40 cell lines with known DNA damage response pathways - Rev3 mutant cell line (AID 743014); further: nearly all actives have a fitted effect of over 55% in size; further: potency means the concentration at half of the fitted maximal effect
[4] = qHTS assay for identifying genotoxic compounds that show differential cytotoxicity against isogenic chicken DT40 cell lines with known DNA damage response pathways - Rad54/Ku70 mutant cell line (AID 743015); further: nearly all actives have a fitted effect of over 60% in size; further: potency means the concentration at half of the fitted maximal effect
[5] = qHTS assay to identify small molecule antagonists of the androgen receptor (AR) signaling pathway - cell viability counter screen (AID 743033; further: nearly all actives have a fitted effect of over 45% in size; further: potency means the concentration at half of the fitted maximal effect)
[6] = target: Androgen receptor (Homo sapiens) (UniProt P10275); experiment: qHTS assay to identify small molecule agonists of the androgen receptor (AR) signaling pathway (AID 743036; active means well fitted activation curve with a large enough effect in the signal ratio in the repeat runs, with a control signal flat, not every such curve was filed as active; the % refers to the signal ratio)
Summary of the method: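 HEK293 cells stably carrying a UAS-driven beta-lactamase reporter (GeneBLAzer AR-UAS-bla-GripTite) were plated at 2,000 cells/well, rested 4 h at 37C, then exposed to compounds in DMSO for 16 h. LiveBLAzer B/G FRET substrate was added for 2 h at room temperature; fluorescence read.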

[7] = target: Androgen receptor (Homo sapiens) (UniProt P10275); experiment: qHTS assay to identify small molecule agonists of the androgen receptor (AR) signaling pathway using the MDA cell line (AID 743040; further: nearly all actives have a fitted effect of over 20% in size; further: potency means the concentration at half of the fitted maximal effect)
Summary of the method: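 Luciferase agonist assay: 16 h compound exposure at 37C without CO2 in MDA-kb2 AR-luc cells, whose MMTV promoter responds to both AR and GR. Luminescence measured after 30 min room-temperature incubation with ONE-Glo.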

[8] = qHTS assay to identify small molecule antagonists of the androgen receptor (AR) signaling pathway using the MDA cell line - cell viability counter screen (AID 743041; further: nearly all actives have a fitted effect of over 45% in size; further: potency means the concentration at half of the fitted maximal effect)
Summary of the method: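 Viability read by CellTiter-Fluor fluorescence in the same wells as the antagonist screen, added after 15.5 h of a 16 h, 37C exposure. Human breast carcinoma MDA-kb2 AR-luc cells, compounds co-dosed with agonist R1881.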

[9] = target: Androgen receptor (Homo sapiens) (UniProt P10275); experiment: qHTS assay to identify small molecule antagonists of the androgen receptor (AR) signaling pathway (AID 743035; active means well fitted inhibition curve with a large enough effect in the signal ratio in the repeat runs, not every such curve was filed as active; the % refers to the signal ratio; further: potency means the concentration at half of the fitted maximal effect)
Summary of the method: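 Quantitative HTS of the Tox21 10K library used HEK293 AR-UAS-bla cells stimulated with R1881 alongside compound for 16 h at 37C, followed by beta-lactamase FRET detection (LiveBLAzer B/G, 2 h, RT).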

[10] = target: Androgen receptor (Homo sapiens) (UniProt P10275); experiment: qHTS assay to identify small molecule antagonists of the androgen receptor (AR) signaling pathway using the MDA cell line (AID 743042; further: nearly all actives have a fitted effect of over 55% in size; further: potency means the concentration at half of the fitted maximal effect)
Summary of the method: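 Antagonist mode: compounds plus R1881 agonist added to MDA-kb2 AR-luc cells, incubated 16 h at 37C. Luciferase reporter luminescence quantified, with multiplexed CellTiter-Fluor readout for cell viability.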

Chain of Androgen receptor (Homo sapiens) (P10275 whole entry, looked up): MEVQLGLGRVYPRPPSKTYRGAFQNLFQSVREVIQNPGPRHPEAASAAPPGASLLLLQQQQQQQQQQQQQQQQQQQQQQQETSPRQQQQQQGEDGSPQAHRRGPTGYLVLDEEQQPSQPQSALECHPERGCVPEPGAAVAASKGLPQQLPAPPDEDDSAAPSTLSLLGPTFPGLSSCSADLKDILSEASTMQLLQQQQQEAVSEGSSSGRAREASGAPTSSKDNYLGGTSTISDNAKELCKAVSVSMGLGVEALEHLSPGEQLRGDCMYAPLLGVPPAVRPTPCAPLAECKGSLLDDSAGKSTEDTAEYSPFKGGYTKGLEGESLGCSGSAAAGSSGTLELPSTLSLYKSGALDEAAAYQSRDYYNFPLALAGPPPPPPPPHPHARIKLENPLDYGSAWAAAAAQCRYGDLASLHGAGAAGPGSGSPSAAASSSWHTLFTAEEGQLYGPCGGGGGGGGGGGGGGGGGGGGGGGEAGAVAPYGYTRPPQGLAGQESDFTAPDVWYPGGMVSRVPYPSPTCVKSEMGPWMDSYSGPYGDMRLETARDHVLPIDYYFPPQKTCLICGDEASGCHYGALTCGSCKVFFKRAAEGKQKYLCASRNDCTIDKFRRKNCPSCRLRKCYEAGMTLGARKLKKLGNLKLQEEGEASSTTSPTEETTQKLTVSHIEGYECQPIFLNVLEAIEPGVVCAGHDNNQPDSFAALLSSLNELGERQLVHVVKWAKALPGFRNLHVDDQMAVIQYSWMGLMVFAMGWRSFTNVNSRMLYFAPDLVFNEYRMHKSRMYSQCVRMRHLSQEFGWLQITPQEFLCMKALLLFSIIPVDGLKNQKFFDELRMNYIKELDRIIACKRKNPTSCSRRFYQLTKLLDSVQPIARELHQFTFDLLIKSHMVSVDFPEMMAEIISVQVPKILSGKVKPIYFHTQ

SMILES | Potency [1] | Potency [2] | Potency [3] | Potency [4] | Potency [5] | Potency [6] | Potency [7] | Potency [8] | Potency [9] | Potency [10]
O=c1c(-c2ccccc2)c1-c1ccccc1 | inactive | 3.76 µM (active) | 4.73 µM (active) | 4.73 µM (active) | 21.3 µM (active) |  |  |  |  | 
C[C@H]1[C@H]2CC[C@H]3[C@@H]4CC=C5C[C@@H](N(C)C)CC[C@]5(C)[C@H]4CC[C@]23CN1C | inactive | 15 µM (active) | 11.9 µM (active) | 16.8 µM (active) | inactive | inactive | inactive | inactive |  | 
N#CSc1ccc(N)c([N+](=O)[O-])c1 | 55.3 µM (active) | 12.3 µM (active) | 6.9 µM (active) | 9.75 µM (active) | 24.7 µM (active) |  | inactive | 61.5 µM (active) | 43.9 µM (active) | 61.5 µM (active)
CCN(CCC#N)c1ccc(N=Nc2c(Cl)cc([N+](=O)[O-])cc2Cl)cc1 | inactive | 13.7 µM (active) | 10.9 µM (active) |  |  |  |  |  |  | 
CCCCN1CCCC[C@H]1C(=O)Nc1c(C)cccc1C | inactive | inactive | inactive | inactive | inactive | inactive | inactive | inactive |  | 
O=C(Nc1cccc(Cl)c1)OCC#CCCl | 54.9 µM (active) | 24.3 µM (active) | 21.7 µM (active) | 13.7 µM (active) | 49 µM (active) |  |  |  |  | 
CCc1cc(Cc2cc(CC)cc(C(C)(C)C)c2O)c(O)c(C(C)(C)C)c1 | 11 µM (active) | 21.7 µM (active) | 19.3 µM (active) | 15.4 µM (active) | 24.5 µM (active) |  | inactive | inactive | 13.8 µM (active) | 
CC(C)n1nc(-c2cc3cc(O)ccc3[nH]2)c2c(N)ncnc21 | 9.52 µM (active) | 0.841 µM (active) | 2.37 µM (active) | 0.944 µM (active) |  |  |  |  |  | 
CCCN(CCC)C(=O)C(CCC(=O)OCCCN1CCN(CCOC(=O)Cc2c(C)n(C(=O)c3ccc(Cl)cc3)c3ccc(OC)cc23)CC1)NC(=O)c1ccccc1 (centres undefined) | inactive | 23.7 µM (active) | 26.6 µM (active) | 23.7 µM (active) | inactive |  | inactive | inactive |  | 
CN1CCN(CCC(=O)N2c3ccccc3Sc3ccc(C(F)(F)F)cc32)CC1 | inactive | 16.8 µM (active) | 13.3 µM (active) | 21.1 µM (active) | inactive | inactive | inactive | inactive | inactive | inactive
CCCCCCCCCCCCCCCCCC[N+](C)(C)C | 24.6 µM (active) | 2.74 µM (active) | 1.37 µM (active) | 2.74 µM (active) | 43.8 µM (active) |  | inactive | 48.7 µM (active) |  | 24.4 µM (active)
[O-][n+]1ccccc1SSc1cccc[n+]1[O-] | inactive | 0.0596 µM (active) | 0.0668 µM (active) | 0.0841 µM (active) | 0.169 µM (active) |  | inactive | 1.56 µM (active) |  | 1.19 µM (active)
CCOc1nc2cccc(C(=O)OC(C)OC(=O)OC3CCCCC3)c2n1Cc1ccc(-c2ccccc2-c2nn[nH]n2)cc1 (centres undefined) | 38.9 µM (active) | 34.3 µM (active) | 19.3 µM (active) | 17.2 µM (active) | 30.9 µM (active) |  |  |  |  | 
OCCN1CCN(CC/C=C2/c3ccccc3Sc3ccc(C(F)(F)F)cc32)CC1 | inactive | 9.44 µM (active) | 13.3 µM (active) | 11.9 µM (active) | 19 µM (active) |  | inactive |  |  | 
CN1CCC(Nc2ncc3ncnc(Nc4ccc(F)c(Cl)c4)c3n2)CC1 | inactive | 13.3 µM (active) | 23.7 µM (active) | 21.1 µM (active) | inactive |  | inactive |  |  | inactive
Cc1cc(O)c(C(C)(C)C)cc1C(C)(C)C | 43.6 µM (active) | 10.9 µM (active) | 6.86 µM (active) | 13.7 µM (active) | 21.9 µM (active) |  | inactive | 43.3 µM (active) |  | 54.5 µM (active)
NNc1nc(-c2ccc(N)cc2)cs1 | inactive | 17.2 µM (active) | 21.7 µM (active) | 10.9 µM (active) |  |  |  |  |  | 
O=S1(=O)CC(Cl)(Cl)C(Cl)(Cl)C1 | 9.77 µM (active) | 0.122 µM (active) | 0.172 µM (active) | 0.154 µM (active) | 4.36 µM (active) |  | inactive | 13.7 µM (active) |  | 2.17 µM (active)
C=CC(=O)OCC(CO)(COCC(COC(=O)C=C)(COC(=O)C=C)COC(=O)C=C)COC(=O)C=C | 4.31 µM (active) | 0.34 µM (active) | 0.428 µM (active) | 0.303 µM (active) | 3.84 µM (active) |  | inactive | 1.2 µM (active) | 1.93 µM (active) | 1.07 µM (active)

SMILES | Potency [1] | Potency [2] | Potency [3] | Potency [4] | Potency [5] | Potency [6] | Potency [7] | Potency [8] | Potency [9] | Potency [10]
Cc1[nH]nc2c1N=C(c1ccccc1Cl)c1cc([N+](=O)[O-])ccc1N2 | 19.5 µM (active) | 0.386 µM (active) | 0.386 µM (active) | 0.486 µM (active) |  |  |  |  |  | 
C=CC(=O)OCC(CO)(COC(=O)C=C)COC(=O)C=C | 6.19 µM (active) and 11 µM (active) | 1.73 µM (active) and 2.17 µM (active) | 1.22 µM (active) and 2.43 µM (active) | 1.37 µM (active) and 1.72 µM (active) | 6.94 µM (active) and 11 µM (active) |  | inactive | 17.3 µM (active) and 27.3 µM (active) | 3.9 µM (active) and 4.9 µM (active) | 2.18 µM (active) and 3.86 µM (active)
CC[C@H]1O[C@]2(CC[C@@H]1C)C[C@@H]1C[C@@H](C/C=C(\C)C[C@@H](C)/C=C/C=C3\CO[C@@H]4[C@H](O)C(C)=C[C@@H](C(=O)O1)[C@]34O)O2 | 13.7 µM (active) | 6.06 µM (active) | 6.8 µM (active) | 6.06 µM (active) | inactive |  |  |  |  | 
Nc1c2ccccc2nc2ccccc12 | 16.9 µM (active) and 15.3 µM (active) | 2.11 µM (active) and 4.27 µM (active) | 2.66 µM (active) and 2.14 µM (active) | 944 nM (active) and 677 nM (active) |  |  |  |  |  | 
NNC(=O)c1cccc(C(=O)NN)c1 | inactive | inactive | inactive | inactive | inactive | inactive | inactive | inactive | inactive | inactive
CNCc1cc(F)ccc1Oc1ccc(Cl)c(Cl)c1 | inactive | 13.7 µM (active) |  |  |  |  |  |  |  | 
CCC(C)Nc1ccc(NC(C)CC)cc1 (centres undefined) | 44.5 µM (active) | 12.4 µM (active) | 5.55 µM (active) | 6.99 µM (active) | 12.5 µM (active) |  | inactive | 19.7 µM (active) | 8.88 µM (active) | 8.8 µM (active)
Oc1ccc(C2(c3ccc(O)cc3)CC3CC2C2CCCC32)cc1 (centres undefined) | inactive | inactive | inactive | inactive | 47 µM (active) |  | inactive |  |  | 
Clc1ccc2nsnc2c1NC1=NCCN1 | inactive | inactive | inactive | inactive | inactive |  | 26.6 µM (active) | inactive | inactive | inactive
CCCCCCCCCCn1cc[n+](CCCCCCCCCC)c1C | 13.8 µM (active) | 0.273 µM (active) | 0.109 µM (active) | 0.122 µM (active) | 4.37 µM (active) |  | inactive | 24.4 µM (active) |  | 2.17 µM (active)
NNc1nc(-c2ccc([N+](=O)[O-])cc2)cs1 | 43.6 µM (active) | 6.11 µM (active) | 1.72 µM (active) | 4.33 µM (active) | 30.9 µM (active) |  | inactive | 61.1 µM (active) | 24.5 µM (active) | 48.6 µM (active)
Cc1ccc(O)c2ncccc12 | inactive | 2.11 µM (active) | 2.98 µM (active) | 4.73 µM (active) | 16.9 µM (active) | inactive | inactive | 18.8 µM (active) | 26.8 µM (active) | 13.3 µM (active)
COCCCC/C(=N\OCCN)c1ccc(C(F)(F)F)cc1 | inactive | 6.68 µM (active) | 9.44 µM (active) | 10.6 µM (active) |  |  |  |  |  | 
CCCCCCCCCCC=O | inactive | inactive | inactive | inactive | inactive |  | inactive | inactive | inactive | inactive
COc1cccc2c1C(=O)c1c(O)c3c(c(O)c1C2=O)C[C@@](O)(C(=O)CO)C[C@@H]3O[C@H]1C[C@H](N)[C@H](O[C@@H]2CCCCO2)[C@H](C)O1 | 21.3 µM (active) | 0.188 µM (active) | 0.237 µM (active) | 0.0298 µM (active) | inactive |  | inactive |  | 8.49 µM (active) | 4.22 µM (active)
CCCCCCCCCCCCCCCCCC[N+](C)(C)Cc1ccccc1 | 19.7 µM (active) | 0.978 µM (active) | 0.777 µM (active) | 0.871 µM (active) | 19.7 µM (active) |  | inactive | 17.4 µM (active) |  | 12.3 µM (active)
CS(=O)(=O)CCNCc1ccc(-c2ccc3ncnc(Nc4ccc(OCc5cccc(F)c5)c(Cl)c4)c3c2)o1 | inactive | inactive | inactive | inactive | inactive |  | inactive | inactive | inactive | inactive
CCCCCCCCCCCC(=O)NCCCN(C)C | 30.9 µM (active) | 6.11 µM (active) | 10.9 µM (active) | 6.86 µM (active) | 43.6 µM (active) |  | inactive |  |  | 
